# Assay results as given in PubChem BioAssay (EPA / NIEHS).
# Records with an inconclusive call do not appear. Calls of active or inactive are those of the source. Rule for the calls: active = hit-call score of the fitted dose curve at least 0.9, where 1 is the maximum; inconclusive = response in the unintended direction; inactive = score below 0.9.
# Tests used:
# [1] = molecular target: human Sirtuin 3 (SIRT3), SIRT3 (gene 23410) (UniProt Q9NTG7); experiment: NVS_ENZ_hSIRT3: NovaScreen (NVS) Enzymatic Assay for human Sirtuin 3 (SIRT3) (AID 2283222)
# Method in brief: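 Cell-free enzyme assay with recombinant protein and fluorescent substrate, product separated by electrophoretic mobility shift; read 1 hour after dosing. Screened in duplicate at 25 uM, then singleton concentration-response up to 50 uM; loss of signal versus DMSO.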
# [2] = molecular target: human SRC Proto-Oncogene, Non-receptor Tyrosine Kinase (SRC), SRC (gene 6714) (UniProt P12931); experiment: NVS_ENZ_hSRC: NovaScreen (NVS) Enzymatic Assay for human SRC Proto-Oncogene, Non-receptor Tyrosine Kinase (SRC) (AID 2283223)
# human SRC Proto-Oncogene, Non-receptor Tyrosine Kinase (SRC), SRC (gene 6714), sequence (P12931 whole entry, looked up): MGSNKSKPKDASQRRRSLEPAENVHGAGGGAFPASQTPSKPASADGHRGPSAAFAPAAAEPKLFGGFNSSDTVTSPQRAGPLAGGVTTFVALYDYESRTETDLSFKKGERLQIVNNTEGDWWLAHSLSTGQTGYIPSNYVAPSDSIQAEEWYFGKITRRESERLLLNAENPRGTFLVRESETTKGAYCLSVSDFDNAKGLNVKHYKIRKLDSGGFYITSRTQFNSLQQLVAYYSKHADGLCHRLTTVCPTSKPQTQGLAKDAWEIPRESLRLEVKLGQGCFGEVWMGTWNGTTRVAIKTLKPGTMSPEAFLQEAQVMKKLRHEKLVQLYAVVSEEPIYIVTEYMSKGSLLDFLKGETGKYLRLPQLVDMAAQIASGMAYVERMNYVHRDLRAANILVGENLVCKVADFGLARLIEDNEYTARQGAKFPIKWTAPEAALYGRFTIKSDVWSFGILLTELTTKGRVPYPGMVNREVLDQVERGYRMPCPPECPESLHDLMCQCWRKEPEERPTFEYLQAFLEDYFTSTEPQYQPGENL
# Method in brief: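 Cell-free kinase activity assay with fluorescent substrate, product separated by electrophoretic mobility shift, read 1 h after dosing. Duplicate single point at 25 uM, then concentration-response up to 50 uM; loss of signal versus DMSO.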
# [3] = molecular target: rat Constitutive Nitric Oxide Synthase (CNOS), Nos1 (gene 24598) (UniProt P29476); experiment: NVS_ENZ_rCNOS: NovaScreen (NVS) Enzymatic Assay for rat Constitutive Nitric Oxide Synthase (CNOS) (AID 2283236)
# rat Constitutive Nitric Oxide Synthase (CNOS), Nos1 (gene 24598), sequence (P29476 whole entry, looked up): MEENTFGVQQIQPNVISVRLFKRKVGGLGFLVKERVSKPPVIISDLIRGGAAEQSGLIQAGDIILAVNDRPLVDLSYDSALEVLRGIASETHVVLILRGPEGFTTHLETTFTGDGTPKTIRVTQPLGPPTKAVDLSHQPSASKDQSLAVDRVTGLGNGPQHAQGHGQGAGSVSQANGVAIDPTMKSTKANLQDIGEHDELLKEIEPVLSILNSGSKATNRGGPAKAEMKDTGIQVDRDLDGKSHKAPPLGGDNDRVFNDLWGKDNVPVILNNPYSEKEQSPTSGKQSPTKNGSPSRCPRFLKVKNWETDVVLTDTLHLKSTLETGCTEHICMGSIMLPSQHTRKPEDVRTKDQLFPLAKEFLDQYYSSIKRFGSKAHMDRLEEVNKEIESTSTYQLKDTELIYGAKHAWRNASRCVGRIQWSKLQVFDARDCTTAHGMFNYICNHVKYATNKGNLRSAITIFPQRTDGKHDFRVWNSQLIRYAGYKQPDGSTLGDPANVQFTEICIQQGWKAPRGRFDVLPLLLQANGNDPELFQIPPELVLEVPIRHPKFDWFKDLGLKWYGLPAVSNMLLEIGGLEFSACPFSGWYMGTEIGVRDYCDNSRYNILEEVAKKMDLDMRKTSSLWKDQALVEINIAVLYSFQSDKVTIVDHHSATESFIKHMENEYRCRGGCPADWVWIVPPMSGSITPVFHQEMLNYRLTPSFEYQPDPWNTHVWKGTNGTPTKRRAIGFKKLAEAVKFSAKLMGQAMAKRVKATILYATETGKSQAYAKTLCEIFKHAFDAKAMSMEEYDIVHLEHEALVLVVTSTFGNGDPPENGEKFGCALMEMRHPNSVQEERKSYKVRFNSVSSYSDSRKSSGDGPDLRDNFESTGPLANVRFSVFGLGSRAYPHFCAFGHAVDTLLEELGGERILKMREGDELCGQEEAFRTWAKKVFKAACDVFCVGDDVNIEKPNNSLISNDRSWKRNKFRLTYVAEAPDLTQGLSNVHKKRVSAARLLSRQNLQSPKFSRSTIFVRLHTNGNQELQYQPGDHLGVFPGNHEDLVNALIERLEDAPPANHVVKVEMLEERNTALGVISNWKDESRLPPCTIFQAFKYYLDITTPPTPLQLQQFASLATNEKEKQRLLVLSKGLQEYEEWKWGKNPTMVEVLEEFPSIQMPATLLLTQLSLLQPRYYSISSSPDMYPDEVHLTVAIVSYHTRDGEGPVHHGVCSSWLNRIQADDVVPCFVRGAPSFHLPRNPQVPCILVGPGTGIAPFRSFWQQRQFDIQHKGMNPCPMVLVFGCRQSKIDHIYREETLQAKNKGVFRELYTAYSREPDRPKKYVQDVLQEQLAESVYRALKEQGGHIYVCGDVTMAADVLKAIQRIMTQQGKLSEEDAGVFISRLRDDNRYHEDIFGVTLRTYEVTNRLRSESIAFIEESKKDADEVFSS
# Method in brief: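 Enzyme activity in rat brain membrane preparation, read 1 h after dosing by filter-based radiometric scintillation counting. Primary screen in duplicate at 25 uM; actives (e.g., ≥30% inhibition) then run in concentration-response up to 50 uM.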
# [4] = molecular target: human Protein Tyrosine Phosphatase Receptor Type M (PTPRM), PTPRM (gene 5797) (UniProt P28827); experiment: NVS_ENZ_hPTPRM: NovaScreen (NVS) Enzymatic Assay for human Protein Tyrosine Phosphatase Receptor Type M (PTPRM) (AID 2283215)
# human Protein Tyrosine Phosphatase Receptor Type M (PTPRM), PTPRM (gene 5797), sequence (P28827 whole entry, looked up): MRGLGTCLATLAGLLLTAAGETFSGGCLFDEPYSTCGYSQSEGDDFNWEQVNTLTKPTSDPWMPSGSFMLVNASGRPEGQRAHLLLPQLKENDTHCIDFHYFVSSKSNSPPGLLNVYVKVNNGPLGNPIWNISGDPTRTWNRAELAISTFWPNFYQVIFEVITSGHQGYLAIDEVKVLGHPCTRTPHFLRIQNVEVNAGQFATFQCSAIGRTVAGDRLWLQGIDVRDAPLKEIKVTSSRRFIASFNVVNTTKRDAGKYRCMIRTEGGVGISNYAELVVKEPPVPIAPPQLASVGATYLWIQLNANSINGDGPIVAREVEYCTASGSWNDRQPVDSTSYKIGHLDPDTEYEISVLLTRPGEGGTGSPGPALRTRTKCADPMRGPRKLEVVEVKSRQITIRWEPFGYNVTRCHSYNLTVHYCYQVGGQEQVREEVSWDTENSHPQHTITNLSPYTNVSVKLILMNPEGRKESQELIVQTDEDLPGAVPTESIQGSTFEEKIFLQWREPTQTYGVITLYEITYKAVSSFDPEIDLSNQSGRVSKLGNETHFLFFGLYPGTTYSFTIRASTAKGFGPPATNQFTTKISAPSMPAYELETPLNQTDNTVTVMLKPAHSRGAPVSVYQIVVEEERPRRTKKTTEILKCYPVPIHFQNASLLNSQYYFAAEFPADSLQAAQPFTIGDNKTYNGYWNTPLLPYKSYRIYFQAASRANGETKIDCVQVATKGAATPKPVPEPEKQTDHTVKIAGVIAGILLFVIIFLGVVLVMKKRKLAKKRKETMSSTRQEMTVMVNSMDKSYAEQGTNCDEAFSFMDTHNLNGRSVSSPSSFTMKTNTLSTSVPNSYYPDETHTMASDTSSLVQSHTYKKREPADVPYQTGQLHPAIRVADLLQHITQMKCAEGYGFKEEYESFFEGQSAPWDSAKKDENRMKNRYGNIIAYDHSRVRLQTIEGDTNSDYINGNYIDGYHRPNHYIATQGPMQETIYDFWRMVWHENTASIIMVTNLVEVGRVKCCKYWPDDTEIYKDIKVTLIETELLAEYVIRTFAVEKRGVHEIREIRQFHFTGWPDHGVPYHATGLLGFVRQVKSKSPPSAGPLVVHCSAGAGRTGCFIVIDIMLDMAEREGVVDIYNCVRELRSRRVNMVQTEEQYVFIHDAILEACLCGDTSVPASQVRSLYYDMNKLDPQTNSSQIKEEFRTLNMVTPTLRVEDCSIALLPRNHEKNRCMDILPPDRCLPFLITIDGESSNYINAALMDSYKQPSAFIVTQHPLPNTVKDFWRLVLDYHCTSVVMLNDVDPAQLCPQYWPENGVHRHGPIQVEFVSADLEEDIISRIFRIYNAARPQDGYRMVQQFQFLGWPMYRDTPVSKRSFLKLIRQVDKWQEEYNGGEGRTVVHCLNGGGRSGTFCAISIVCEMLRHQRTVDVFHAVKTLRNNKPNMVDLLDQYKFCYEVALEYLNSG
# Method in brief: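 Cell-free recombinant PTPRM with fluorogenic substrate; product separated from substrate by electrophoretic mobility shift and read by fluorescence, 1.33 h after dosing. Primary screen single concentration (25 uM) in duplicate; actives retested in concentration series; loss of signal versus DMSO.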
# [5] = molecular target: human Sirtuin 1 (SIRT1), SIRT1 (gene 23411) (UniProt Q96EB6); experiment: NVS_ENZ_hSIRT1: NovaScreen (NVS) Enzymatic Assay for human Sirtuin 1 (SIRT1) (AID 2283219)
# human Sirtuin 1 (SIRT1), SIRT1 (gene 23411), sequence (Q96EB6 whole entry, looked up): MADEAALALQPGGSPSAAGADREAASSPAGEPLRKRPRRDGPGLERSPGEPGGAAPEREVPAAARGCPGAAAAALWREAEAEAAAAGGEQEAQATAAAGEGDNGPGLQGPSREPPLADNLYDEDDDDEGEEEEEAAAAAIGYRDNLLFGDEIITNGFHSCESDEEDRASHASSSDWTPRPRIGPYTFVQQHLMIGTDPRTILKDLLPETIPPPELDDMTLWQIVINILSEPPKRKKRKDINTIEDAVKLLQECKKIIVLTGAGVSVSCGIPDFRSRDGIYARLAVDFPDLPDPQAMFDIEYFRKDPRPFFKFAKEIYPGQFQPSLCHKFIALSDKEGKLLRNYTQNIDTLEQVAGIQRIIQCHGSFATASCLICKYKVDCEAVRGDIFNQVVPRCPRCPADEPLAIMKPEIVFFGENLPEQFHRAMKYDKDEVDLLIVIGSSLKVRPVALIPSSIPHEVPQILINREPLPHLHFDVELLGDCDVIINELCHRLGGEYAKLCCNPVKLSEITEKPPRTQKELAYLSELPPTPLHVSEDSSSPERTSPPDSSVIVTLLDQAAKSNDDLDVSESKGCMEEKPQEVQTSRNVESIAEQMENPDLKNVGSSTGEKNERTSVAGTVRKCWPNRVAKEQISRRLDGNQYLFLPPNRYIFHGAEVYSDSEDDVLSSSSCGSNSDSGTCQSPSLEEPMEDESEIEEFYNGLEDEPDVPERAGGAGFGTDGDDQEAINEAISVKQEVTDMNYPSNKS
# Method in brief: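 Cell-free recombinant SIRT1 with a fluorescent substrate; substrate and product separated by electrophoretic mobility shift and read by fluorescence intensity, 1 h after dosing. Primary screen at 25 uM in duplicate; hits re-run in concentration-response up to 50 uM, relative to DMSO.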
# [6] = molecular target: rat Adenylate Cyclase, Forskolin Stimulated, Adcy5 (gene 64532) (UniProt Q04400); experiment: NVS_ENZ_rACFSKBinding: NovaScreen (NVS) Enzymatic Assay for rat Adenylate Cyclase, Forskolin Stimulated (AID 2283232)
# Method in brief: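 Rat forebrain membrane preparation, cell-free, read 1 h after dosing by filter-based scintillation counting. Primary screen in duplicate at 25 uM; actives (e.g. ≥30% inhibition) rerun in concentration-response up to 50 uM; fit versus DMSO.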
# [7] = molecular target: rat Acetylcholinesterase (AChE), Ache (gene 83817) (UniProt P37136); experiment: NVS_ENZ_rAChE: NovaScreen (NVS) Enzymatic Assay for rat Acetylcholinesterase (AChE) (AID 2283233)
# Method in brief: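 Rat brain membrane acetylcholinesterase activity measured colorimetrically 0.33 h after compound addition, loss of signal relative to DMSO. Primary screen in duplicate at 25 uM; actives re-run as concentration-response with 50 uM top concentration.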
# [8] = molecular target: human Raf-1 Proto-Oncogene, serine/threonine Kinase (RAF1), RAF1 (gene 5894) (UniProt P04049); experiment: NVS_ENZ_hRAF1: NovaScreen (NVS) Enzymatic Assay for human Raf-1 Proto-Oncogene, serine/threonine Kinase (RAF1) (AID 2283216)
# human Raf-1 Proto-Oncogene, serine/threonine Kinase (RAF1), RAF1 (gene 5894), sequence (P04049 whole entry, looked up): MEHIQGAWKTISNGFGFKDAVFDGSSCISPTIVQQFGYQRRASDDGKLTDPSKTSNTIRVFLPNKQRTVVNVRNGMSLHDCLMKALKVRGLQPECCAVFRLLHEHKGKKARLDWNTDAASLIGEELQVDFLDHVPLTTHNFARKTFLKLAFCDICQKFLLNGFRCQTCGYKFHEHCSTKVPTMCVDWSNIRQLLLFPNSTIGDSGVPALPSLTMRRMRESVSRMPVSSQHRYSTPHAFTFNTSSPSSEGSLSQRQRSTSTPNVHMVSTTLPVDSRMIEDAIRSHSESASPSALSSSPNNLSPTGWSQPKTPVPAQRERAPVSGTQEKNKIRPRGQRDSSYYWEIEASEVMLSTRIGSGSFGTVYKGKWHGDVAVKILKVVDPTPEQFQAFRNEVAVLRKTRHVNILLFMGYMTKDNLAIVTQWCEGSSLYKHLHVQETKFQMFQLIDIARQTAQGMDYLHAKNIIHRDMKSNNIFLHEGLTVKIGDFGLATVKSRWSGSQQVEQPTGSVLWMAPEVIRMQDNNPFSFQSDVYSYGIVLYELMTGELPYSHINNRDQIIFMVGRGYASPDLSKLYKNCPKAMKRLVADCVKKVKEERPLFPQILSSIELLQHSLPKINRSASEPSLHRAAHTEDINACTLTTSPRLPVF
# Method in brief: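 Cell-free recombinant kinase with specific fluorescent substrate, product separated by electrophoretic mobility shift; read 1 h after dosing. Primary screen at 25 uM in duplicate; hits then run in concentration-response up to 50 uM, fitted as loss of signal versus DMSO.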
# [9] = molecular target: human Vascular Endothelial Growth Factor Receptor 3 (VEGFR3), FLT4 (gene 2324) (UniProt P35916); experiment: NVS_ENZ_hVEGFR3: NovaScreen (NVS) Enzymatic Assay for human Vascular Endothelial Growth Factor Receptor 3 (VEGFR3) (AID 2283229)
# Method in brief: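 Cell-free recombinant VEGFR3 kinase reaction with fluorescent substrate, read 1 h after dosing by electrophoretic mobility shift separation of substrate and product. Single-concentration duplicate screen at 25 uM, then concentration-response up to 50 uM; loss of activity versus DMSO.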
smiles,measurement,setting,value
CC(C)[C@H](C(=O)O[C@H](C#N)c1cccc(Oc2ccccc2)c1)c1ccc(Cl)cc1,outcome,[1],inactive
same,outcome,[2],inactive
same,outcome,[3],inactive
COP(=O)(OC)OC(Br)C(Cl)(Cl)Br (configuration not stated),outcome,[4],inactive
same,AC50,[5],15.8 µM (active)
same,AC50,[6],14.6 µM (active)
same,AC50,[7],1.01 µM (active)
CN(C)NC(=O)CCC(=O)O,outcome,[8],inactive
CCCOc1nn(C(=O)NS(=O)(=O)c2ccccc2C(=O)OC)c(=O)n1C,outcome,[8],inactive
same,outcome,[9],inactive
Nc1c(Cl)cc([N+](=O)[O-])cc1Cl,outcome,[4],inactive
same,outcome,[3],inactive
